Pf growth 48h – inhibits P. falciparum growth in the first generation, 48 h | actives 5.9% (n = 310,000) | AID 504832 | Potency, µM (doses to about 28.7 µM), for inactives: at the highest dose activity change, negative = inhibition, actives largely listed as inhibitors | P. falciparum luciferase growth in erythrocytes, 48 h; note: potency is the fitted concentration of half-maximal effect; % is set by controls: 0 for no effect and ±100 for the full control effect
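Luciferase-expressing P. falciparum in infected erythrocytes (2% hematocrit, 0.1% parasitemia final) in RPMI 1640/0.5% Albumax were exposed to compound for 48 hours at 37 C, 5% CO2; growth read as luminescence.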
Pf growth 96h – P. falciparum growth inhibition at 96 hours | actives 6.9% (n = 320,000) | Potency, µM (series often up to 28.7 µM), for inactives: top-dose activity change, negative = inhibition, hits mostly inhibitors | P. falciparum luciferase reporter growth, 96 h | AID 504834; note: potency is the fitted concentration of half-maximal effect; % is set by controls: 0 for no effect and ±100 for the full control effect
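Plates of compound plus infected erythrocytes (2% hematocrit, 0.05% parasitemia final) incubate 96 hours, 37 C, 5% CO2. Detection reagent added; reduced luminescence from the parasites' luciferase reporter flags inhibition.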
HCV inhibitor – HCV inhibition; Huh7.5.1 HCVcc-Cre infection, luciferase reporter, 44 h; Potency, µM (top dose mostly 41.8 µM), for the others: top-dose activity change, negative = inhibition, actives largely listed as inhibitors; actives 3.4% (n = 340,000); AID 651820; note: potency is the fitted concentration of half-maximal effect; % is set by controls: 0 for no effect and ±100 for the full control effect
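Luciferase read-out (15 sec integration) after a 15 min room-temperature substrate step quantifies HCVcc-Cre infection. Cells, 1,000 per well, had compound added 4 h post-plating, then virus at ~0.5 moi, and were cultured 44 h.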
Shiga toxin inh – inhibitors of Shiga toxin in Vero cells | Vero cells, Shiga toxin protein synthesis inhibition reporter | inhibition, % at 38.7 µM | actives 9.2% (n = 290,000); in the data active = inhibition mostly above about 28%, no sharp cut-off; inactive = mostly below about 43%; note: 0% is about no effect
AMA1-RON2 inh – AMA1-RON2 (P. falciparum) interaction inhibition | AlphaScreen AMA1-biotinylated RON2 peptide binding | Potency, µM (titrated, usually from 58.2 µM), without a hit: top-dose activity change, negative = inhibition, hits mostly inhibitors | actives 0.2% (n = 360,000) | AID 720542;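 note: potency is the fitted concentration of half-maximal effect; 0% = vehicle wells and -100% = peptide control; nearly all actives have a fitted effect of over 45% in size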
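AMA1 (3D7) with his tag at 25 nM final met compounds first, then biotinylated RON2 peptide at 25 nM; detection used donor plus acceptor beads, 10 µg/mL apiece, read by AlphaScreen after 30 min at room temperature.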
Cycloheximide cs – counter-screen hit for Shiga toxin inhibitors, cycloheximide; cell reporter, cycloheximide protein synthesis inhibition counterscreen; max response, %; actives 12% (n = 300,000); AID 2314; in the data active = max response mostly above about 13%, no sharp cut-off; inactive = mostly below about 14%; note: read at 38.3 µM for the half of the compounds with a filed dose; 0% is about no effect
Active calls of the source: *; i = inactive; u = inconclusive; x = not tested or not shown; + = active, no number; [ ] = remark or other dose. Shown are actives, neighbours in structure and some others; about 21% of the full set was active somewhere. Unless noted, calls come from the whole dose curve; as a rule, active = well fitted curve in the direction sought with a large enough effect; inconclusive = small, poorly fitted or top-dose-only effect, or another doubt; inactive = no such curve, though single readings can be large; an effect the other way counts as inactive or inconclusive.

SMILES | Pf growth 48h | Pf growth 96h | HCV inhibitor | Shiga toxin inh | AMA1-RON2 inh | Cycloheximide cs
Oc1ccc(C2=CSC3=NCCN23)cc1O | 9.3µM* | 37% | 7% | -4 | -24% | -4
Cc1cc(OCC(=O)Nc2ccc(S(=O)(=O)N3CCN(C)CC3)cc2)ccc1Cl | 4.1µM* | 12µM* | u | -3 | 8% | -1
O=c1cc(-c2ccc(F)cc2F)[nH]c2ccc(F)cc12 | x | x | x | i | x | 21
COc1ccc2c(COC(=O)c3n[nH]c4ccccc34)cc(=O)oc2c1 | 29% | x | u | 107* | -6% | 26*
COc1ccc(CC(=O)Oc2ccc(Br)cc2F)cc1S(=O)(=O)N1CCOCC1 | 11% | 21% | 17% | x | -6% | x
CN(C(=O)c1c(O)c2ccccc2n(C)c1=O)c1ccccc1 | -3% | -2% | x | x | x | x
CCOc1ccc(OCC(=O)Nc2ccccc2C(F)(F)F)cc1 | 8% | 32% | u | 31 | 5% | 23*
O=C(O)COc1ccc(Br)cc1/C=N\Nc1ccccn1 | -5% | u | 13% | -9 | 28% | 8
CCCNC(=O)c1ccc(N2CCC3(CC2)CC(c2cccc(Br)c2)=NO3)c(N)c1 | 12µM* | u | u | x | u | x
C=C(C)Cn1c(CN(C)Cc2ccccc2)nc2c1c(=O)n(C)c(=O)n2C | 12% | 0% | 11µM* | x | -11% | -2
COc1ccc(CCNC(=O)c2cc(S(=O)(=O)N3CCCCCC3)ccc2OC)cc1OC | u | 13µM* | u | x | -6% | x
CCN1C(=NCC(C)C)N[C@@H](c2cccc(C(F)(F)F)c2)C(C(=O)OC)=C1C | 13µM* | 0.93µM* | -15%[8.37 µM] | -8 | 2% | -3
CN1OC[C@@H]2CN[C@H](c3cccc(Oc4ccccc4)c3)C[C@@H]21 | x | x | x | x | -6% | x
O=C(N/C(=C/c1ccc(F)cc1)C(=O)N1CCOCC1)c1ccco1 | x | x | x | x | -7% | x
COc1ccc2cnn(CCOc3cc(C)ccc3C(C)C)c(=O)c2c1OC | u | 10µM* | u | 20 | -6% | -2
Fc1ccc2nc(Nc3nc4c(F)cccc4s3)sc2c1 | -18% | u | -2% | 42* | 61% | 45*
Cc1nn(-c2ccccc2)nc1C(N)=O | 50% | 41% | -7% | -7 | -9% | 5
c1ccc(-c2nn3c(-c4ccccc4)nnc3s2)cc1 | 8% | -11% | 15% | -9 | -11% | 10
C[C@H]1[C@H](C)CC[C@]2(C(=O)O)CC[C@]3(C)C(=CC[C@@H]4[C@@]5(C)C[C@@H](O)[C@H](O)C(C)(C)[C@@H]5CC[C@]43C)[C@H]12 | 4% | -1% | 0%[8.37 µM] | -12 | 2% | -4
COC(=O)[C@]1(C)CCC[C@@]2(C)C3CC[C@@]4(C)C[C@]3(CCC21)CC(=O)N4 (stereo partly specified) | 2% | u | 23% | x | 0% | x
CC(=O)Cn1nnc(-c2ccc(C(F)(F)F)cc2)n1 | 48% | 36% | 15% | 61* | 4% | 27*
Cc1cc(C)cc(OCC(O)CN2CCC(CN3C(=O)c4cccc5cccc(c45)C3=O)CC2)c1 (stereo unspecified) | 10% | 30% | 2.2µM* | 12 | -14% | 4
COC(=O)N/N=C\c1ccc(OC/C=C/c2ccccc2)cc1 | u | -25% | 3% | 14 | -4% | 15*
COc1ccc(C(NC(=O)C2CCN(CCOc3ccc(Cl)cc3Cl)CC2)c2cccs2)cc1 (stereo unspecified) | x | x | x | x | 0% | x
Cc1cc(C)nc(SCC(=O)c2ccc([N+](=O)[O-])cc2)n1 | 1% | 0% | -3% | 8 | -3% | 1
SMILES | Pf growth 48h | Pf growth 96h | HCV inhibitor | Shiga toxin inh | AMA1-RON2 inh | Cycloheximide cs
Cc1ccnc(NC(=O)c2ccccc2NC(=O)c2ccc(Cl)cc2Cl)c1 | u | -107% | 10µM* | 4 | 22% | 2
Cc1ccsc1/C=C1\CCC(C2CCCC2)C1=O (stereo unspecified) | i | -26% | -4% | 106* | 26% | 44*
COc1ccc(C(C#N)N2N=C(c3ccccc3)CC2c2ccccc2)cc1OC (stereo unspecified) | 35% | -10% | -28% | 44* | 32% | 68*
Cc1cccnc1NC(=O)c1ccc2c(c1)NC(=O)C(C)S2 (stereo unspecified) | -1% | 20% | 20% | x | 4% | x
CCCCNC(=O)C[C@@H]1C[C@@]2(C(=O)OCC)CCCC=C2N(Cc2ccc3c(c2)OCO3)C1=O | x | x | x | x | -4% | x
O=C(NC1CCCC1)C1c2ccccc2OCC(=O)N1CCc1ccccc1 (stereo unspecified) | x | x | x | x | -10% | x
CCOc1ncccc1C(=O)NCC(c1ccccc1)N(C)C (stereo unspecified) | 21% | -14% | 2% | -16 | -4% | 2
Cn1cccc1Cc1nnc(SCC(=O)Nc2ccc(F)cc2)n1CCc1ccccc1 | u | u | u | -14 | 6% | -5
O=C(N/N=C/c1ccc(Br)s1)c1ccco1 | -26% | -3% | 5% | 91* | 13% | 55*
CCCc1nc2oc3c(NCCOCCO)ncnc3c2c2c1COC(C)(C)C2 | -1% | 3.7µM* | -13% | -13 | -5% | 3
CC(C)Oc1ccc(C(=O)Nc2ccc(N(C)C)cc2)cc1 | 152% | 198% | -26% | 90* | -11% | 25*
CCCCNC(=O)c1cc2cc(CC)ccc2[nH]1 | u | u | u | -4 | 13% | 14*
CC1(c2ccncc2)Nc2ccccc2-c2nc3ccccc3n21 (stereo unspecified) | 3.3µM* | 2.6µM* | -7% | 29 | 10% | 16*
Cc1cc(S(=O)(=O)c2ccc(Cl)cc2)nc(S(=O)(=O)c2ccc(Cl)cc2)c1C#N | x | x | x | x | -11% | x
COc1ccccc1CCNC(=O)c1c(N)[nH]c(C(=O)c2ccccc2)c1-c1ccc(Br)cc1 | x | x | x | x | 33% | x
Cn1cc(Br)c(C(=O)N/N=C/c2cccc(OC3CSC3)c2)n1 | 34% | -3% | -11% | + | 9% | 57*
Cc1nnc2sc(SCC(=O)Nc3ccc(Br)cc3)nn2c1=O | u | u | -2% | -6 | 80% | 1
CNc1cncc(-c2ccc(CN3CCOCC3)cc2)n1 | x | x | x | x | 1% | x
c1ccc(CC2CCN(C(c3cccs3)c3nnnn3C3CCCC3)CC2)cc1 (stereo unspecified) | 1.9µM* | x | u | -12 | -4% | 0

Bioassay records as filed in PubChem BioAssay.
